The record followed here is ChEMBL document CHEMBL3988442, “University of Dundee, Small-Polar-MMV Screening Library” (2021).

The whole screen tested about 48,000 compounds, of which about 13,000 (27%) showed an effect of 50% or more. This is one part of the list.

This assay concerns Wolbachia pipientis. Put plainly: Anti-Wolbachia Cell-Based Screen. Format: functional. Set-up: scale not given: in the data most compounds retested in dose-response had high values. The note with it: 5 µM.
On to `CC(C)NC(=O)CCNC(=O)c1cc(F)ccc1NS(C)(=O)=O`, for which the “Percent Effect” value is reported as -9.152%.

With `COc1ccc(CN2CCCC2)cc1Oc1ccc2c(c1)CC(CN)O2` (stereo not drawn), the “Percent Effect” value is given as -16.95%.

For `Cc1ccncc1C(=O)N1CC[C@@]2(O)CCN(C3CCCCC3)C[C@H]2C1`, the “Percent Effect” value was -0.1912%.

Consider `COc1ccccc1C(=O)N1CC2(COC(C)(C)OC2)C1`, for which the “Percent Effect” value is -9.843%.

Turning to `CN(Cc1nccn1C)c1nccc(N2CCCC(O)C2)n1` (stereo not drawn), the “Percent Effect” value came to 5.071%.

With `CCc1nc(NC2CCCN(C(=O)c3cccs3)C2)c2cnn(C)c2n1` (stereo not drawn), the “Percent Effect” value was 96.59%.

Consider `CCN(CC)C1CCN(C(=O)c2cc3cc(C)cc(C)c3nc2C)CC1.Cl`, for which the “Percent Effect” value is recorded as 152.2%.

Turning to `O=S(=O)(C1CC1)N1CCOC2(CCCN(c3cccc(F)c3)C2)C1` (stereo not drawn), the “Percent Effect” value was determined as 7.053%.

Regarding `CC(C)CN1Cc2cccc(NC(=O)Cc3ccon3)c2C1`, the “Percent Effect” value was -9.701%.

`Cc1nccnc1N1CCC2(CCCN(C3CCOCC3)C2=O)C1` (stereo not drawn): the “Percent Effect” value came out at 28.32%.

On to `Cc1cc(NS(=O)(=O)CC2CCCCO2)ccc1F` (stereo not drawn), for which the “Percent Effect” value is on record as 4.819%.

On to `Cc1nccn1CC1CCCN1CCCc1nc(-c2cccs2)no1` (stereo not drawn), for which the “Percent Effect” value is 8.035%.

For the compound `O=c1[nH]nc(CNc2ncc(Cl)cn2)[nH]1`, the “Percent Effect” value is -6.867%.

For `COc1ncc(Cl)c(NCc2ccc(C(=O)N(C)C)cc2)n1`, the “Percent Effect” value came to -9.459%.

On to `CC(C)CNC(=O)c1cc(C2CC2)nc2c1c(C1CCCN1)nn2C` (stereo not drawn), for which the “Percent Effect” value is reported as 129.8%.

In the case of `CN1CCC(c2nnc3n2CCN(S(=O)(=O)c2ccccc2)C3)CC1`, the “Percent Effect” value was 90.65%.

As for `O=C(c1ccc(-n2cnnn2)cc1)N1CCCC(n2ccnc2)C1` (stereo not drawn), the “Percent Effect” value is on record as 90.08%.

For the compound `CSc1cc2c(cc1NC(=O)NCc1ccncc1)OCCO2`, the “Percent Effect” value was found to be 0.1832%.

With `CC1CN(C)CCN1C(=O)c1cnn(-c2cccc(Cl)c2)c1` (stereo not drawn), the “Percent Effect” value came to 91.23%.

`COCCN(C)c1ccc(NCc2cscn2)nc1`: the “Percent Effect” value is 1.249%.

On to `CC(C)n1ccnc1CN1C(=O)OC[C@@H]1c1ccccc1`, for which the “Percent Effect” value came out at 11.77%.

`CC(C)c1nc2n(n1)CC(Nc1ncnc3ccccc13)CC2` (stereo not drawn): the “Percent Effect” value was -42.74%.

Turning to `Cc1cn(CC(=O)NC2CCC3(CC2)OCCO3)c2ccccc12`, the “Percent Effect” value was -12.26%.

Take `CCCNC(=O)c1nc2c(o1)CN(c1ncccn1)C2`: the “Percent Effect” value is -1.924%.

Consider `COc1ccc(CN2CC(O)CN(C(=O)c3ccccc3)CC2=O)cc1` (stereo not drawn), for which the “Percent Effect” value came out at 119%.

For `CCOc1ccccc1CCNC(=O)NCC(O)c1cccs1` (stereo not drawn), the “Percent Effect” value came out at -11.69%.

Turning to `O=C(O)C(F)(F)F.O=C(O)C(F)(F)F.c1nc2n(c1CN1CCCCC1)CCN(C1CCOC1)CC2` (stereo not drawn), the “Percent Effect” value was 7.057%.

In the case of `c1cc(C2CCN(Cc3ccc4c(c3)OCO4)CC2)ccn1`, the “Percent Effect” value turned out to be 106.9%.

Regarding `O=C1CCC(C(=O)NCc2nn(-c3ccccc3)c3c2CCC3)CN1` (stereo not drawn), the “Percent Effect” value is given as 1.199%.

Regarding `CCCn1cc(Cl)c(C(=O)N2C[C@@H](O)[C@H](Oc3ccccc3)C2)n1`, the “Percent Effect” value was 77.97%.

As to `CC(c1ccc(F)c(F)c1)N(C)CCS(=O)(=O)CCC(N)=O` (stereo not drawn), the “Percent Effect” value is 2.944%.

As for `COc1cccc(-c2ncc(CN3CC[C@H]4CC[C@@H](C3)N4)s2)c1`, the “Percent Effect” value worked out at -2.167%.

Consider `O=C(c1ccc(-n2ccnc2)cc1)N1CCCC(n2ccnc2)C1` (stereo not drawn), for which the “Percent Effect” value came to 120.2%.

`CCCN1C[C@H]2CC[C@@H]1CN(Cc1ccc(Cn3cccn3)cc1)C2`: the “Percent Effect” value was -13.63%.

For `CCc1c(O)n(C(C)CC)c(SCC(=O)c2ccccc2)nc1=O` (stereo not drawn), the “Percent Effect” value was 125.3%.

`CC(C)c1cc(C(=O)NCCc2nc3c(s2)CCC3)n(C)n1`: the “Percent Effect” value was 118.8%.

Turning to `Cc1nnc(CN2CCC3(CCC(=O)N(C4CC4)C3)CC2)o1`, the “Percent Effect” value is reported as 3.003%.

Regarding `CCc1nn(C)c(Cl)c1CN1CCN(c2ccc(Cl)nn2)CC1`, the “Percent Effect” value is on record as -2.423%.

Regarding `CC(C)NC(=O)CN1CCC2(CC1)OCCO2`, the “Percent Effect” value is given as -0.8474%.

As to `O=C(NCC1CC1)C1CN(C(=O)c2cccnc2)CC12CCOCC2` (stereo not drawn), the “Percent Effect” value is listed as 0.4189%.

For the compound `CC(C)c1noc(C(C)N2CCC(c3nc4ccccc4[nH]3)CC2)n1` (stereo not drawn), the “Percent Effect” value is reported as 10.92%.

On to `O=C(NCc1cccc(F)c1F)c1cc(CN2CCCC(O)C2)on1` (stereo not drawn), for which the “Percent Effect” value came out at -4.232%.

As for `Cc1nnc(NCc2ccc(F)cc2)o1`, the “Percent Effect” value was 4.213%.

For the compound `CCC1CN(Cc2nnc(C3CC3)o2)CCN1CCOC` (stereo not drawn), the “Percent Effect” value is -15.54%.

Regarding `CNC(=O)c1cnc2c(C)csc2c1`, the “Percent Effect” value is recorded as 142.5%.

For `COc1ncc(NS(=O)(=O)c2ccc(F)c(F)c2)c(OC)n1`, the “Percent Effect” value turned out to be -5.769%.

With `CC(=O)N(c1ccc(C)cc1)c1nc(CN2CCCCC2C)cs1` (stereo not drawn), the “Percent Effect” value is reported as 5.84%.

Turning to `CCCSCC(=O)N1CCN(c2ccc(C)cc2)CC1C` (stereo not drawn), the “Percent Effect” value is listed as -1.95%.

With `O=C(CCc1ccccc1)NCC1CCN(Cc2ccsc2)CC1`, the “Percent Effect” value was 3.98%.

For the compound `CC(=O)N1CCCC1C(=O)N1CCC(=Cc2cccc(F)c2)CC1` (stereo not drawn), the “Percent Effect” value worked out at -11.75%.

For `CS(=O)(=O)NCc1ccc(C(=O)NCc2ccc3c(c2)CCC3)o1`, the “Percent Effect” value was 9.511%.

As to `CCCn1ncc2c(C(=O)Nc3cnn(CC)c3C)cc(C3CC3)nc21`, the “Percent Effect” value is reported as 3.978%.

Turning to `CCOC(C)C(=O)NCCNS(C)(=O)=O` (stereo not drawn), the “Percent Effect” value is listed as 99.51%.
